Of roughly 8,800 targets only a part is listed; those with a hit were picked by preference. About 0.5% of all pairs of compound and target were hits.
Columns and labels:
Experiment in all cases: log2 fold change, soluble protein after heating vs DMSO (PISA); higher = thermal stabilisation; K562 lysate, 10 uM; active = over 0.2 and 3.5 SD of the protein, either way, in both replicates (recomputed)
nilotinib = compound: Cc1cn(-c2cc(NC(=O)c3ccc(C)c(Nc4nccc(-c5cccnc5)n4)c3)cc(C(F)(F)F)c2)cn1 [nilotinib]
Method in brief: (§1)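 Thermal stability, expressed as log-two fold change relative to solvent controls, is given from duplicates. Crude K562 extract in PBS pH 7.4 with 1 mM MgCl2, at 1 mg/mL protein, was treated with 10 μM compound for 30 min and heated in aliquots for 3 min across 48°C-58°C. After pooling, adjustment to 0.5% NP-40 at 4°C and centrifugation at 21,000xg for 90 min, supernatant protein was measured by TMTpro 16plex LC-MS/MS with channel sums equalised.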

[1] = compound: Cc1nc(Nc2n[nH]c3c2CN(C(=O)N[C@H](CN(C)C)c2ccccc2)C3(C)C)c2sccc2n1
Method in brief: as §1

dasatinib = compound: Cc1nc(Nc2ncc(C(=O)Nc3c(C)cccc3Cl)s2)cc(N2CCN(CCO)CC2)n1 [dasatinib]
Method in brief: as §1

[2] = compound: Cc1ncc(-c2ccnc(Nc3ccc(S(C)(=O)=O)cc3)n2)n1C(C)C
Method in brief: as §1

[3] = compound: Cn1cc(-c2ccc3c(c2)CCN3C(=O)Cc2cccc(C(F)(F)F)c2)c2c(N)ncnc21
Method in brief: as §1

quisinostat = compound: Cn1cc(CNCC2CCN(c3ncc(C(=O)NO)cn3)CC2)c2ccccc21 [quisinostat]
Method in brief: as §1

tipifarnib = compound: Cn1cncc1[C@@](N)(c1ccc(Cl)cc1)c1ccc2c(c1)c(-c1cccc(Cl)c1)cc(=O)n2C [tipifarnib]
Method in brief: as §1

[4] = compound: NC(=O)Nc1cc(-c2cccc(F)c2)sc1C(=O)N[C@H]1CCCNC1
Method in brief: as §1

[5] = compound: NC(=O)c1cnc(N[C@@H]2CCCC[C@@H]2N)nc1Nc1cccc(-n2nccn2)c1
Method in brief: as §1

[6] = compound: NC1(c2ccc(-c3nc4ccn5c(=O)[nH]nc5c4cc3-c3ccccc3)cc2)CCC1
Method in brief: as §1

Measured: log2 fold change

PPOX (UniProt P50336)
inactive: nilotinib 0.227 | [1] -0.001 | dasatinib 0.086 | [2] 0.054 | [3] -0.004 | quisinostat 0.129 | tipifarnib -0.012 | [4] -0.019 | [5] -0.008 | [6] -0.036

PRC1 (UniProt O43663)
Sequence of UniProt O43663 (O43663 whole entry, looked up): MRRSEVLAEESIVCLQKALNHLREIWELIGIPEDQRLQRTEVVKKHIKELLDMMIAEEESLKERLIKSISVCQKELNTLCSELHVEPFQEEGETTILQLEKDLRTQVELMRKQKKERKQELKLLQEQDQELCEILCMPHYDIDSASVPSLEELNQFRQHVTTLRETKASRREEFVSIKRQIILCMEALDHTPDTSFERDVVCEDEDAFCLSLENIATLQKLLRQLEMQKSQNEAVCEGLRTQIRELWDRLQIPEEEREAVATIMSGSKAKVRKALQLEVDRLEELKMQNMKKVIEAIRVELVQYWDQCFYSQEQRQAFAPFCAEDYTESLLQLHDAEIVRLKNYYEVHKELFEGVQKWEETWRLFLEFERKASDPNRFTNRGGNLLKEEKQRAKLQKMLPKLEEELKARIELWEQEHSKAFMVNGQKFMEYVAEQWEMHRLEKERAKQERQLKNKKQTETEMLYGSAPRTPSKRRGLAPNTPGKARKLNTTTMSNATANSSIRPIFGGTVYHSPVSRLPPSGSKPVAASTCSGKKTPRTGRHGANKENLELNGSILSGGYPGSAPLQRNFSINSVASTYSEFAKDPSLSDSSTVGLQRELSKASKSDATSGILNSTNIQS
inactive: nilotinib 0.013 | [1] -0.008 | dasatinib -0.012 | [2] -0.007 | [3] 0.05 | quisinostat -0.035 | tipifarnib -0.011 | [4] 0.009 | [5] -0.002 | [6] -0.044

PCBD2 (UniProt Q9H0N5)
Sequence of UniProt Q9H0N5 (Q9H0N5 whole entry, looked up): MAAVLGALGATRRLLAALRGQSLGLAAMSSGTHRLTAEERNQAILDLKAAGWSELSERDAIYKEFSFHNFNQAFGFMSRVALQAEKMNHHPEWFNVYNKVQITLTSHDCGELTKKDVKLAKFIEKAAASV
inactive: nilotinib 0.01 | [1] -0.045 | dasatinib 0.011 | [2] -0.063 | [3] 0.051 | quisinostat -0.08 | tipifarnib -0.101 | [4] 0.033 | [5] 0.069 | [6] -0.066

PEX2 (UniProt P28328)
inactive: nilotinib 0.059 | [1] -0.158 | dasatinib -0.078 | [2] -0.041 | [3] 0.039 | quisinostat 0.054 | tipifarnib 0.048 | [4] 0.143 | [5] 0.116 | [6] -0.106

PDXK (UniProt O00764)
Sequence of UniProt O00764 (O00764 whole entry, looked up): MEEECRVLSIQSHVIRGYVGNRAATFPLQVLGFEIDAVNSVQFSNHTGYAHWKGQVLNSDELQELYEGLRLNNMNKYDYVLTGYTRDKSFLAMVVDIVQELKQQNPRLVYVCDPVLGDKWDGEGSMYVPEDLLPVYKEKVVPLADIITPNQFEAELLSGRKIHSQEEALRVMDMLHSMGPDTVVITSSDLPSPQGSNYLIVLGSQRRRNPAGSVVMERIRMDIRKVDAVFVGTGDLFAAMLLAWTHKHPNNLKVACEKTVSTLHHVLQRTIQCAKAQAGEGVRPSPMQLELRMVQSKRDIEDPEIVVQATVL
inactive: nilotinib 0.123 | [1] -0.031 | dasatinib 0.005 | [2] 0.055 | [3] -0.003 | quisinostat -0.03 | tipifarnib 0.012 | [4] -0.008 | [5] -0.008 | [6] -0.023

PRADC1 (UniProt Q9BSG0)
Sequence of UniProt Q9BSG0 (Q9BSG0 whole entry, looked up): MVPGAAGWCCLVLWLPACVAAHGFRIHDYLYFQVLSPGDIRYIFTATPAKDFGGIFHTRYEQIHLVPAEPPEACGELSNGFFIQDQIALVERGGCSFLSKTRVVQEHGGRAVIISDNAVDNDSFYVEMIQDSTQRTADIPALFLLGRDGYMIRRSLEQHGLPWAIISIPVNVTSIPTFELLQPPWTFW
inactive: nilotinib 0.1 | [1] -0.1 | dasatinib 0.019 | [2] -0.047 | [3] 0.053 | quisinostat -0.007 | tipifarnib 0.296 | [4] -0.031 | [5] -0.016 | [6] 0.013

PTGES2 (UniProt Q9H7Z7)
Sequence of UniProt Q9H7Z7 (Q9H7Z7 whole entry, looked up): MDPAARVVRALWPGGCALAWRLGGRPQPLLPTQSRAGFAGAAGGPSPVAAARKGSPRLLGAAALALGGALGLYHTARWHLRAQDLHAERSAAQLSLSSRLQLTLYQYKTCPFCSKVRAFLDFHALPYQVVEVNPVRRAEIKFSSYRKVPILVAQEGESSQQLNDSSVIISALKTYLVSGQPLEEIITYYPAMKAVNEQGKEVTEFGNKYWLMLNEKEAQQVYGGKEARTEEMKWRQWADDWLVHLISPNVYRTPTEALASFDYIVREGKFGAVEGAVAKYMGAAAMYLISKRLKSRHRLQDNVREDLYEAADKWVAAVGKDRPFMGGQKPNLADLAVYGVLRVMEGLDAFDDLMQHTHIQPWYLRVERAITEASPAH
inactive: nilotinib 0.446 | [1] -0.044 | dasatinib 0.01 | [2] -0.019 | [3] 0.015 | quisinostat -0.046 | tipifarnib -0.057 | [4] -0.012 | [5] -0.056 | [6] -0.078

PDAP1 (UniProt Q13442)
Sequence of UniProt Q13442 (Q13442 whole entry, looked up): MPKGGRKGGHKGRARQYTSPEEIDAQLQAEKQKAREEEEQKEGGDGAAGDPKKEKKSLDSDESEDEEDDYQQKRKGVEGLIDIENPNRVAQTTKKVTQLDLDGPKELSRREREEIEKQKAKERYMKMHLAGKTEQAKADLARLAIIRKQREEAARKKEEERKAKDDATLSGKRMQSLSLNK
inactive: nilotinib 0 | [1] 0.002 | dasatinib 0.066 | [2] -0.01 | [3] -0.009 | quisinostat 0.013 | tipifarnib 0.044 | [4] 0.017 | [5] -0.016 | [6] -0.032

PTPN1 (UniProt P18031)
Sequence of UniProt P18031 (P18031 whole entry, looked up): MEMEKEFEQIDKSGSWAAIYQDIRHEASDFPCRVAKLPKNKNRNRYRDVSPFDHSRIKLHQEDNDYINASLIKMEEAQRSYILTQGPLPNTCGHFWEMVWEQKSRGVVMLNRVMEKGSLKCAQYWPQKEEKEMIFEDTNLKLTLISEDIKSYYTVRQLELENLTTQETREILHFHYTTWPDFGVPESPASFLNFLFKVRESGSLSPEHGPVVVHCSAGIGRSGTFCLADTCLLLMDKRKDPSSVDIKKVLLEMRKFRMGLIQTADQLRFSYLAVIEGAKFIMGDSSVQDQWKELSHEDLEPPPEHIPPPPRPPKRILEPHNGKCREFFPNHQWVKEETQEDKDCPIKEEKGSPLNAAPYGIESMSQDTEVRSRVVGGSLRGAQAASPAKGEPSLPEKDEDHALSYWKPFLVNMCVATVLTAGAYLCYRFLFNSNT
inactive: nilotinib -0.001 | [1] 0.019 | dasatinib -0.062 | [2] 0.007 | [3] 0.027 | quisinostat -0.051 | tipifarnib -0.032 | [4] 0.039 | [5] 0.026 | [6] 0.021

PEF1 (UniProt Q9UBV8)
Sequence of UniProt Q9UBV8 (Q9UBV8 whole entry, looked up): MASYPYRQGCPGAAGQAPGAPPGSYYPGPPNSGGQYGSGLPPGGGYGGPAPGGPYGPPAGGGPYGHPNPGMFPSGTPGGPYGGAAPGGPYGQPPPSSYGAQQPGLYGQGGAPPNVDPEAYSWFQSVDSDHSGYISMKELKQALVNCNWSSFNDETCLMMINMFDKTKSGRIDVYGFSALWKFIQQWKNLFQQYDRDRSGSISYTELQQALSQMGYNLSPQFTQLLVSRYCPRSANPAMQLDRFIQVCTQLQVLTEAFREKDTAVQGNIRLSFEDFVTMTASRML
inactive: nilotinib 0.026 | [1] 0.013 | dasatinib 0.012 | [2] -0.015 | [3] -0.004 | quisinostat 0.08 | tipifarnib 0.028 | [4] -0.018 | [5] 0.005 | [6] 0.011

PRMT5 (UniProt O14744)
Sequence of UniProt O14744 (O14744 whole entry, looked up): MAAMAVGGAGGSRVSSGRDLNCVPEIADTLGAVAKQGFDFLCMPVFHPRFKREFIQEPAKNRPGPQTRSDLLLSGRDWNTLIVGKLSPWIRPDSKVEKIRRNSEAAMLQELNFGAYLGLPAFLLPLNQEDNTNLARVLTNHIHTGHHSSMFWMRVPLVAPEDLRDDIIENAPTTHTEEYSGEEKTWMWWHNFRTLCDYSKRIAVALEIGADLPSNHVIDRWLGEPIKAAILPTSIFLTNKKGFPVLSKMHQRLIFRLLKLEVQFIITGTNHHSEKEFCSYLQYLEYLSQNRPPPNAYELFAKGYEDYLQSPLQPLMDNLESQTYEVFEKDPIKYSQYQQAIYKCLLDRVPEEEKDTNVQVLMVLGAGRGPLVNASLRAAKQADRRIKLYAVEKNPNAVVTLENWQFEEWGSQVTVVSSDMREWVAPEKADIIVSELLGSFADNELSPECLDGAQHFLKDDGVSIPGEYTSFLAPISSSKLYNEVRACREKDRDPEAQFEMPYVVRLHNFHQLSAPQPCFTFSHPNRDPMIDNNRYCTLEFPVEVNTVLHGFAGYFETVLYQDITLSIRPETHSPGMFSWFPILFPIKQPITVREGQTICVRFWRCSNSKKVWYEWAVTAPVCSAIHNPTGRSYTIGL
inactive: nilotinib 0 | [1] 0.005 | dasatinib 0.094 | [2] -0.024 | [3] -0.028 | quisinostat -0.027 | tipifarnib 0 | [4] 0.035 | [5] -0.015 | [6] -0.019

PICALM (UniProt Q13492)
Sequence of UniProt Q13492 (Q13492 whole entry, looked up): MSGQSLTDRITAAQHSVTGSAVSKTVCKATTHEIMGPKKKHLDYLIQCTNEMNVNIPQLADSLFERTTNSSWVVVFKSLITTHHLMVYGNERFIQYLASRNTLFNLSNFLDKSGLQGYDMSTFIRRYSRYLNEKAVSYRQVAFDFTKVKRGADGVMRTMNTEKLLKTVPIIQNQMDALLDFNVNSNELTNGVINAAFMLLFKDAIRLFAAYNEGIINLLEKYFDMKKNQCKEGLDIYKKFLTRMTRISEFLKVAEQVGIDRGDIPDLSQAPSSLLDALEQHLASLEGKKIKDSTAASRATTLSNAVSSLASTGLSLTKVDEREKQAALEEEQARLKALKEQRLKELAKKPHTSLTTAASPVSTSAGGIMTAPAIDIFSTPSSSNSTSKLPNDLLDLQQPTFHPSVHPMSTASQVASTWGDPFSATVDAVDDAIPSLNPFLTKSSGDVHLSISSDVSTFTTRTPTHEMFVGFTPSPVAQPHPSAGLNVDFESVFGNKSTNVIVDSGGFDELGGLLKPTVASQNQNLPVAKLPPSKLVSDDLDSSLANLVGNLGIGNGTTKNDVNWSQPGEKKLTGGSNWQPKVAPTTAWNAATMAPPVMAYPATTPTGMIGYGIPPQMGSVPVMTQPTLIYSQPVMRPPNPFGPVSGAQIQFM
inactive: nilotinib -0.012 | [1] -0.01 | dasatinib -0.036 | [2] -0.009 | [3] 0.001 | quisinostat -0.003 | tipifarnib -0.042 | [4] -0.018 | [5] 0.012 | [6] 0.007

PYCR2 (UniProt Q96C36)
Sequence of UniProt Q96C36 (Q96C36 whole entry, looked up): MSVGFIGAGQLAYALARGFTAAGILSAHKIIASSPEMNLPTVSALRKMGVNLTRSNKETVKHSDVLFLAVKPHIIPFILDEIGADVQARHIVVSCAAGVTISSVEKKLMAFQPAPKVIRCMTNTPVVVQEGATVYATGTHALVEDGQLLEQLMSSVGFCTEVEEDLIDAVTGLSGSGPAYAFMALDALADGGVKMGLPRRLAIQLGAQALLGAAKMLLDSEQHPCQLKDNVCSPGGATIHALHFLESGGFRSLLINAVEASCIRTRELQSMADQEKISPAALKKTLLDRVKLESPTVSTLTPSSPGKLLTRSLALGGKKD
inactive: nilotinib 0.03 | [1] -0.027 | dasatinib 0.011 | [2] -0.007 | [3] -0.005 | quisinostat 0.073 | tipifarnib -0.015 | [4] -0.021 | [5] 0.007 | [6] 0.018

PTS (UniProt Q03393)
Sequence of UniProt Q03393 (Q03393 whole entry, looked up): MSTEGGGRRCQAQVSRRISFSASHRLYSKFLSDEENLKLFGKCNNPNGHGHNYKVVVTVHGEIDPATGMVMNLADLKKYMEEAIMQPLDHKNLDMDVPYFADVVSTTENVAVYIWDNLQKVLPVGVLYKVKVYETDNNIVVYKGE
inactive: nilotinib 0.172 | [1] 0.024 | dasatinib 0 | [2] -0.018 | [3] 0.082 | quisinostat -0.083 | tipifarnib 0.112 | [4] 0.126 | [5] 0.006 | [6] -0.077

PRIM1 (UniProt P49642)
Sequence of UniProt P49642 (P49642 whole entry, looked up): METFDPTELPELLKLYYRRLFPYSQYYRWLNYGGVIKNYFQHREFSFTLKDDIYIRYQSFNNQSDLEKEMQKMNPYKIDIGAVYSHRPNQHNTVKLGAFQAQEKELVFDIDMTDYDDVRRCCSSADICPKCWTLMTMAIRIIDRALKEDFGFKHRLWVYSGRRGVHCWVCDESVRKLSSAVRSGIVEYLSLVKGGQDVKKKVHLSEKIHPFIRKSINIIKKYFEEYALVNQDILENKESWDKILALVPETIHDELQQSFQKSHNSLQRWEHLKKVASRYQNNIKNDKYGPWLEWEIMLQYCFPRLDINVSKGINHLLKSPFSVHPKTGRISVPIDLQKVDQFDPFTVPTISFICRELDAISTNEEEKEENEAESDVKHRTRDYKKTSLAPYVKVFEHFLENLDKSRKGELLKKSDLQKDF
inactive: nilotinib 0 | [1] -0.011 | dasatinib -0.05 | [2] -0.006 | [3] 0.019 | quisinostat 0.014 | tipifarnib -0.022 | [4] 0.028 | [5] 0.001 | [6] -0.031
